Over roughly 16,000 sequences, “Z-score” has its median near -0.37; the highest 2% begin near 3.1. Many of the other results were omitted from the sample, so the highest values are more common in it than they were.
What follows are sequences tested on RBM10 RRM1-ZnF-RRM2 (GST-tagged construct) (assay: RNAcompete 7-mer binding Z-score; higher = stronger binding preference).
Procedure, shortened: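 In 1 ml Hepes pH 7.8 buffer with KCl, NaCl, glycerol, DTT, BSA and glutathione Sepharose beads, GST-tagged RBM10 constructs (20 pmol) were incubated for 30 min at 4°C with 1.5 nmol of a designed pool of 241 399 RNAs up to 41 nt. Four 2-min washes at 4°C followed, and bound RNA was detected by microarray hybridisation. Heptamer motif enrichment was expressed as a one-sided Z-score across probes containing each motif.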

Sequence	RNAcompete 7-mer binding Z-score
UCUGUUA	-0.795
AUGGAGG	4.33
UCUGUCC	-0.81
AAUGGGU	4.1
UACUCGC	-0.548
CGUAGGG	2.3
AGGGGCA	2.36
GGGCGAG	3.88
CGAGGGC	1.41
AGGGGUU	2.42
ACGGGAC	2.19
GGUGGGC	3.19
GUUACUC	-0.581
AUGGGUG	3.74
GUCGUCU	-0.417
GCCUAUU	-0.901
UGAUUAA	-0.118
GGGAGCG	3.23
AGGAUGG	3.4
GGGGUGG	4.09
GCAAGUG	0.709
UCAGCGU	-0.26
UUGACGG	0.399

Sequence	RNAcompete 7-mer binding Z-score
AGUCGAC	0.00944
CGGGUUG	2.32
AUAGAGG	1.79
CUGGGGA	1.32
UGUUGUU	-0.286
UUUGACG	-0.551
AGCGCGC	-0.282
UGGCGGU	1.54
CGGAUGG	1.87
UGGGGAA	3.58
UAAUGGG	2.89
AUACACA	-0.187
UAUGGAA	1.22
UCGUGCG	-0.027
AAAUGGC	1.42
AGGGACU	1.09
CUUAAAC	-0.646
GCUUAAG	-0.439
UGUGGUA	0.833
GGGGGGC	2
UGGCACA	0.497
ACAUAUC	-0.526
GGAGUGA	2.63

Sequence	RNAcompete 7-mer binding Z-score
GUAUGAA	0.355
GUCAAUU	-0.602
GGUGCGA	1.58
GGGUGUG	3.51
GGUGCCC	0.0495
GGUAGGC	2.65
CGGAGCG	1.45
GGGGUUG	3.23
GGUGGUU	2.03
UGGGUAG	3.34
AGAGGUG	2.05
UAGGAAG	1.94
ACGGUGG	2.73
GGCUAAA	0.661
GAGGAGG	2.99
GCGGGAA	2.5
AUCGGUG	0.691
UACGGGU	2.02
GUGGGUG	3.76
AAUAGAG	0.742
AAGAGGG	3.05
AAAAAGG	2.19
CCACGCA	-0.664

Sequence	RNAcompete 7-mer binding Z-score
CGGAGGU	2.46
GGGAGGU	3.39
GGGAUGC	2.65
UAGACGC	-0.333
ACCAUUG	-0.584
GAGGUGC	1.65
CGUGCGA	-0.209
AGUUUUG	-0.0707
UCGGCUA	-0.537
GUGGGGU	4.45
CGGUGAA	0.723
ACAGGGA	3.47
CCGGCAC	-0.388
GUGGGCA	3.48
CAUUUCU	-0.872
GGGUAAC	2.47
AUGGGCU	1.51
AAUUGUG	-0.00512
CGUAGAG	0.636
AAUGGGA	4.69
ACAUCCU	-0.839

Source: the supplement of paper PMC5499739
